Compound activity as filed in PubChem.
FLuc inh-1: blocks purified firefly luciferase enzyme activity | P08659 | purified P. pyralis luciferase, luminescence, biochemical | Potency, µM (top dose mostly 115 µM), most hits filed as inhibitors | 76,000 tested, 2.5% active; also: % is scaled to controls: 0 for no effect and ±100 for the full control effect; nearly all actives have a fitted effect of over 65% in size
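FLuc 10nM, D-luciferin 10uM, ATP 10uM, Mg acetate 10mM, Tris acetate pH 7.5, Tween/BSA; cpd qHTS; enzyme added last; CCD luminescence.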
SNCA expr inh: inhibitors of alpha-synuclein (SNCA) gene expression | HEK-293 SNCA-luciferase knock-in, luminescence, 24 h | Potency, µM (series often up to 57.2 µM), for inactives: top-dose activity change, negative = inhibition, actives largely listed as inhibitors | 140,000 tested, 0.17% active | AID 1671194;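 also: plate controls were DMSO cells for no effect and cell-free wells for full effect; nearly all actives have a fitted effect of over 45% in size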
SNCA viab count: counter-screen for SNCA expression inhibitors: cell viability. HEK-293-SNCA-luc viability, GF-AFC fluorescence, 24 h. Potency, µM (top dose mostly 57.1 µM), without a hit: top-dose activity change, negative = cytotoxicity, hits mostly cytotoxic. 150,000 tested, 0.12% active;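 also: 0% = DMSO-treated cells and -100% = medium-only wells without cells; nearly all actives have a fitted effect of over 30% in size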
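Cytotoxicity counterscreen: after 24 h compound treatment of genome-edited SNCA-luciferase HEK-293 cells, live-cell protease substrate GF-AFC read by fluorescence after 30 min; activity scaled between DMSO (0%) and medium-only (-100%), curves Hill-fitted.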
NIH3T3 tox: NIH 3T3 cell cytotoxicity. NIH 3T3 viability, CellTiter-Glo ATP luminescence, 48-72 h. Potency, µM (highest dose often 96.7 µM), for the others: at the top dose activity change, negative = cytotoxicity, actives largely listed as inhibitors. 94,000 tested, 4.3% active. AID 1345082; also: % is scaled to controls: 0 for no effect and ±100 for the full control effect; nearly all actives have a fitted effect of over 55% in size
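First NIH 3T3 cells are plated at 400 cells/well; next compound is pinned in; then plates incubate 48 or 72 hr at 37 °C; finally CellTiter-Glo is added and luminescence read after 10 min.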
HEK cytotox: HEK 293 cell cytotoxicity | HEK 293 viability, ATP luminescence (CellTiter-Glo), 48-72 h | AID 1345083 | Potency, µM (titrated, usually from 115 µM), inactives show top-dose activity change, negative = cytotoxicity, actives largely listed as inhibitors | 94,000 tested, 6.6% active; also: % is scaled to controls: 0 for no effect and ±100 for the full control effect; nearly all actives have a fitted effect of over 60% in size
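Luminescence from cellular ATP, measured with CellTiter-Glo, indicates HEK 293 viability. Cells plated at 250 cells/well are treated with compound for 48 or 72 hr at 37 degree Celsius before reagent addition.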
NPR1 antag: antagonists of human natriuretic peptide receptor Npr1; P16066; HEK293 hNpr1 GloSensor cGMP, ANP-stimulated luminescence; Potency, µM (series often up to 46.3 µM), for the others: top-dose activity change, negative = inhibition, actives largely listed as inhibitors; 76,000 tested, 1.6% active; AID 1347048; calls by dose curve; also: % is scaled to controls: 0 for no effect and ±100 for the full control effect; nearly all actives have a fitted effect of over 60% in size
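Compound pre-incubated 30 min at room temperature on GloSensor-loaded HEK293 cells stably carrying hNpr1 and the pGS-40F cGMP biosensor. Stimulation uses hNppA at 0.1 nM final; luminescence is taken at baseline and 20 min post-agonist.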
FLuc SDR -ATP: binders stabilizing firefly luciferase, without ATP. shares compounds with FLuc inh-1. Purified FLuc-C-HiBiT, Nano-Glo HiBiT luminescence, no ATP. Potency, µM (doses to about 32.7 µM), for the others: at the top dose activation (signal gain), actives largely listed as activators. 1,300 tested, 7.8% active. AID 1963318; also: nearly all actives have a fitted effect of over 55% in size
FLuc SDR ATP: stabilizes firefly luciferase with ATP present; shares compounds with FLuc inh-1; purified FLuc-C-HiBiT + ATP, HiBiT complementation luminescence; Potency, µM (doses to about 32.7 µM), for the others: at the top dose activation (gain of signal), usual class: activators; 1,300 tested, 8.7% active;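 also: signal reports ligand binding via conformational change of the enzyme rather than luciferase catalysis; % of control where 0% means no effect; nearly all actives have a fitted effect of over 55% in size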
FLuc inh-2: inhibitors of firefly luciferase enzymatic activity; purified FLuc-C-HiBiT enzyme, luciferin luminescence; shares compounds with FLuc inh-1; Potency, µM (highest dose often 32.7 µM), inactives show top-dose activity change, negative = inhibition, actives largely listed as inhibitors; 1,300 tested, 42% active; AID 1963320; also: % is scaled to controls: 0 for no effect and ±100 for the full control effect; nearly all actives have a fitted effect of over 70% in size
Active calls of the source: *; i = inactive; ? = inconclusive; nt = no result given; [ ] = another dose, or the depositor's remark. Shown are actives, neighbours in structure and some others; about 7.2% of the full set was active somewhere. Unless noted, calls follow the shape of the dose curve; as a rule, active = well fitted curve in the direction sought with a large enough effect; inconclusive = small, poorly fitted or top-dose-only effect, or another doubt; inactive = no such curve, though single readings can be large; an effect the other way counts as inactive or inconclusive. Potency is read from the fitted curve at half-maximal effect.

SMILES	FLuc inh-1	SNCA expr inh	SNCA viab count	NIH3T3 tox	HEK cytotox	NPR1 antag	FLuc SDR -ATP	FLuc SDR ATP	FLuc inh-2
COc1cccc(-c2cn3cc(C(=O)N4CCN(C(C)=O)CC4)nc3s2)c1	nt	33%	7%	?	?	nt	nt	nt	nt
O=C(NCc1ccccc1F)c1ccc2oc(-c3ccccn3)nc2c1	nt	130%	14%	?	?	nt	nt	nt	nt
COc1ccc2oc(=O)c(-c3nc4ccc(C)cc4[nH]3)cc2c1	nt	87%	-5%	nt	nt	nt	nt	nt	nt
N#Cc1c(NC(=O)c2cccc3ccccc23)sc2c1CCCC2	nt	-7%	-19%	nt	nt	nt	12%	8%	-20%
Cc1ccc(-n2c(C3CCN(C(=O)c4ccc(Cl)cc4)CC3)n[nH]c2=O)cc1	i	2%	-2%	?	1%	0%	nt	nt	nt
COC1CCN(C(=O)COc2ccccc2)CC(=O)N(C)c2ccccc21 (configuration not stated)	nt	nt	nt	?	-11%	nt	nt	nt	nt
Cc1cn2nc(C(=O)N3CCN(c4ccccc4F)CC3)cc2c(N2CCCC2)n1	i	?	1%	4%	6%	21%	nt	nt	nt
CCC(=O)Nc1ccc2nnc(-c3ccc(C(=O)Nc4ccc5c(c4)OCCO5)cc3)n2c1	14µM*	?	-23%	i	?	-18%	21%	?	?
CCNC(=O)O[C@@H]1CO[C@H]2[C@@H]1OC[C@@H]2Nc1nccc(-c2cccs2)n1	i	3%[87.6 µM]	-8%[87.6 µM]	-21%[174 µM]	?	1%[70.6 µM]	nt	nt	nt
COc1cccc(Nc2cc3c(cn2)CN(Cc2cccnc2)CCN3)c1	5µM*	50%[87.6 µM]	-18%[87.6 µM]	?	?	-17%[70.6 µM]	?	14%[49.3 µM]	?
Cc1ccc(-n2ncc3c(N4CCC(Cc5ccccc5)CC4)ncnc32)cc1	nt	-8%	-6%	nt	nt	nt	16%	16%	-17%
CCOc1ccc2nc(N3CCN(C(=O)c4ccco4)CC3)sc2c1	nt	?	-2%	nt	nt	nt	24%	15%	?
CCN1c2cc(C(=O)Nc3ccc(N(C)C)cc3)ccc2C(=O)N2CCCCC21 (configuration not stated)	11µM*	63%	-12%[12.5 µM]	?	45µM*	-12%	11%	11%	?
O=C(CC1CCCC1)NC1CCN(C(=O)N2CC3CC(C2)[C@H]2CCCC(=O)N2C3)CC1 (some centres not stated)	i	-1%	1%	0%	6%	-6%	nt	nt	nt
CSCC(=O)Nc1nc2c(s1)C[C@]1(C)CC[C@@H]3[C@H](OC(=O)[C@H]3C)[C@H]1[C@@H]2C	0.89µM*	-73%[87.6 µM]	-9%[87.6 µM]	100µM*	35µM*	7.1µM*	?	?	4.5µM*
O=C(Nc1cccnc1)c1nc2c(o1)CCN(Cc1nccs1)CC2	nt	nt	nt	nt	nt	nt	25%[49.3 µM]	17%[49.3 µM]	?
COc1ccccc1CNC[C@H]1O[C@H](Cc2cc(CN3CCOCC3)on2)CC[C@@H]1O	i	10%[87.6 µM]	-8%[87.6 µM]	i	i	0%[70.6 µM]	nt	nt	nt
Cc1ccc(C2=NC3(CCN(C(=O)c4cccc(N(C)C)c4)CC3)ON2)cc1	14µM*	120%	2%	-24%	-24%	-17%	21%	?	?
